Results from PubChem BioAssay AID720597 (Broad Institute, 2013).
Potency and affinity values are given separately. Activity calls are given as the source filed them.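 The calls were made as follows: active = fitted half-maximal dose no more than twice the top valid tested dose, for compounds that lower signal; inconclusive = fit invalid, or curve flat with activity between -70 and -30; inactive = potency past limit, curve flat within ±30, or signal increasing.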

Target: NAD-dependent protein deacylase sirtuin-5, mitochondrial (Homo sapiens) (UniProt Q9NXA8)
Test: blockers of sirtuin-5 peptide desuccinylation – biochemical, fluorescence imaging, cherry-pick, set 6, dose response (AID 720597);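 also: lower AMC signal can also come from blocking the trypsin step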
Conditions: Purified SirT5, succinyl-peptide-AMC/trypsin fluorescence; series mostly up to 15 µM

NAD-dependent protein deacylase sirtuin-5, mitochondrial (Homo sapiens), sequence (Q9NXA8 whole entry, looked up): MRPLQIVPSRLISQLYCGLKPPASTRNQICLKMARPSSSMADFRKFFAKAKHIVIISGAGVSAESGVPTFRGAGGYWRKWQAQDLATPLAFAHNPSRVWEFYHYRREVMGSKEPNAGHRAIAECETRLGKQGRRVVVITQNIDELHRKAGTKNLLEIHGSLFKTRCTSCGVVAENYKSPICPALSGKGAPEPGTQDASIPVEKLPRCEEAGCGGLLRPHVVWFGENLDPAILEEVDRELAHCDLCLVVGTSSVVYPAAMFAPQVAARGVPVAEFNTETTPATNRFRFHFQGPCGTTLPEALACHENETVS

outcome, inactive:
CS(=O)(=O)N(CC(=O)NC1CCCCC1)c1cccc(F)c1
O=C(CC1CC1)N1CC2(C1)[C@@H](c1ccccc1)[C@@H](CO)N2Cc1cccc(F)c1
C[C@H]1CN([C@@H](C)CO)S(=O)(=O)c2ccc(/C=C/c3ccccc3)cc2O[C@H]1CN(C)C(=O)Nc1cc(F)ccc1F
COc1ccc(S(=O)(=O)N(C)C[C@@H]2OCCCC[C@H](C)Oc3ccc(NS(=O)(=O)c4cccs4)cc3C(=O)N([C@@H](C)CO)C[C@H]2C)cc1
Cc1ccc(S(=O)(=O)N(C)C[C@H]2OCCCC[C@@H](C)Oc3ccc(NS(=O)(=O)c4ccc(Cl)cc4)cc3C(=O)N([C@@H](C)CO)C[C@H]2C)cc1
COc1ccccc1S(=O)(=O)N(C)C[C@@H]1Oc2cc(C#CCC(C)C)ccc2S(=O)(=O)N([C@@H](C)CO)C[C@@H]1C
C[C@@H]1CN([C@@H](C)CO)C(=O)c2cc(NS(=O)(=O)c3ccc(F)cc3)ccc2O[C@@H](C)CCCCO[C@H]1CN(C)Cc1ccc(C(F)(F)F)cc1
COc1ccc(-c2cnc3c(c2)C(=O)N([C@@H](C)CO)C[C@H](C)[C@@H](CN(C)Cc2ccc(C(=O)O)cc2)O3)cc1
C[C@@H]1CN([C@@H](C)CO)C(=O)Cc2cc(NS(=O)(=O)c3ccc(F)cc3)ccc2O[C@H]1CN(C)Cc1ccc(C(F)(F)F)cc1
COc1ccc(NC(=O)N(C)C[C@H]2Oc3c(NS(C)(=O)=O)cccc3C(=O)N([C@@H](C)CO)C[C@H]2C)cc1
C[C@@H]1CN([C@H](C)CO)C(=O)c2cc(NS(=O)(=O)c3ccc(F)cc3)ccc2O[C@@H](C)CCCCO[C@@H]1CN(C)CC1CCCCC1
C[C@H](CO)N1C[C@H](C)[C@@H](CN(C)C(=O)Cc2ccccc2)OCc2ccccc2-c2c(n(C)c3ccccc23)C1=O
